Assay outcomes deposited in PubChem BioAssay by several laboratories.
This is a sample that favours compounds with a hit; in the whole collection about 1.9% have one here.
Ba/F3 V617F tox – reduce viability of Ba/F3 cells dependent on JAK2V617F | Ba/F3 EpoR-JAK2V617F viability, ATP luminescence | inhibition, % at 5.6 µM | hit rate 1.1% among 220,000;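 active means inhibition above the campaign mean plus 3 SD over all tested compounds, cut at about 24% in these data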;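 further: cytokine-independent growth of Ba/F3 cells driven by EpoR plus mutant JAK2; 0% = DMSO-treated cells and 100% = JAK inhibitor I control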
KLF5 inhibitor – kruppel-like factor 5 inhibition | DLD-1 KLF5 promoter-luciferase reporter, luminescence | inhibition, % at 5 µM | hit rate 0.23% among 290,000 | AID 1700;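 active means inhibition above a per-plate limit of that plate's mean compound inhibition plus 3 SD, cut at about 60% in these data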;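 further: 0% = DMSO wells and 100% = LY294002 at 200 µM; higher means less KLF5 promoter-driven luciferase light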
IEC-6 cytotox – kills IEC-6 intestinal cells in KLF5 counter-screen; IEC-6 cytotoxicity, luminescence viability; inhibition, % at 5 µM; hit rate 0.78% among 290,000; in the data active means inhibition above about 22%;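 further: 0% = plate median of test compound wells and 100% = cytotoxic reference compound wells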
APP 5UTR inh – APP translation inhibition. SH-SY5Y APP 5'UTR-luciferase reporter, luminescence. AID 1285. hit rate 0.82% among 190,000. inhibition, % at 2 µM;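 active means inhibition above a set limit, derived from the sample mean plus 3 SD, cut at about 45% in these data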
BaF3 tox – counter-screen for JAK2V617F inhibitors: parental Ba/F3 viability inhibitors; CellTiter-Glo ATP luminescence; inhibition, % at 5.6 µM; hit rate 1.1% among 220,000; AID 1486;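 active means inhibition above a per-campaign cutoff, the mean inhibition of all tested compounds plus 3 SD, cut at about 27% in these data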;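 further: 0% = DMSO wells and 100% = JAK Inhibitor I control wells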
* marks the source's active call; other numbers are inactive results.

Results for COc1ccc(CNc2ccc(C)cc2)cc1Br ?
Ba/F3 V617F tox: -4.0; KLF5 inhibitor: -2.0; IEC-6 cytotox: 4.6; APP 5UTR inh: -16.1; BaF3 tox: 4.9

How did CCCc1n(CC(O)COCc2ccccc2)c2ccccc2[n+]1C (centres undefined) do in these assays?
Ba/F3 V617F tox: 18.0; KLF5 inhibitor: 9.0; IEC-6 cytotox: -4.7; APP 5UTR inh: 5.0; BaF3 tox: 33.8*

How did N=c1sccn1CC(=O)N1N=C(c2ccc(Cl)cc2)CC1c1ccco1 (centres undefined) do in these assays?
Ba/F3 V617F tox: -3.6; KLF5 inhibitor: -7.2; IEC-6 cytotox: 6.5; APP 5UTR inh: 7.7; BaF3 tox: -0.8

What do the screens show for `COc1ccc(Cl)cc1C(=O)NNC(=S)NC1CCCCC1`?
Ba/F3 V617F tox: 1.3; KLF5 inhibitor: -1.1; IEC-6 cytotox: 0.1; BaF3 tox: -4.1

What do the screens show for `Cc1cc(C(=O)CSc2nc3ccccc3[nH]2)c(C)n1CC1CCCO1` (centres undefined)?
Ba/F3 V617F tox: 16.9; KLF5 inhibitor: -65.9; IEC-6 cytotox: 3.8; APP 5UTR inh: -188.6; BaF3 tox: 40.3*

Results for COc1ccc(-c2nn(-c3ccccc3)cc2C(=O)NC(=S)NNC(=O)c2ccncc2)cc1 ?
Ba/F3 V617F tox: 5.1; KLF5 inhibitor: 19.9; IEC-6 cytotox: 24.7*; APP 5UTR inh: 49.9*; BaF3 tox: 3.6

How did O=C(Nc1ccncc1)c1ccc(-c2ccccc2)cc1 do in these assays?
Ba/F3 V617F tox: 4.1; KLF5 inhibitor: -57.9; IEC-6 cytotox: -3.8; APP 5UTR inh: -24.8; BaF3 tox: 32.1*

How did Cc1[nH]c2ccc(F)cc2c1CCN(Cc1cccnc1)C(=S)Nc1cccc(F)c1 do in these assays?
Ba/F3 V617F tox: 31.1*; KLF5 inhibitor: -13.4; IEC-6 cytotox: 4.3; APP 5UTR inh: -15.3; BaF3 tox: 28.4*

How did Cc1ccccc1C(=O)N1CCN(c2ccc(NC(=O)c3ccc4c(c3)OCO4)cc2)CC1 do in these assays?
Ba/F3 V617F tox: 66.7*; KLF5 inhibitor: 56.4; IEC-6 cytotox: 36.0*; APP 5UTR inh: 10.7; BaF3 tox: 67.4*

What do the screens show for `C/C(Cl)=C/CSc1nnc2n(N)c(=O)c3ccccc3n12`?
Ba/F3 V617F tox: 0.3; KLF5 inhibitor: -5.4; IEC-6 cytotox: -0.5; APP 5UTR inh: 2.2; BaF3 tox: -0.9

How did CC(NC(=O)CSc1ncnc2nc[nH]c12)c1ccccc1 (centres undefined) do in these assays?
Ba/F3 V617F tox: -4.6; KLF5 inhibitor: 1.0; IEC-6 cytotox: 5.6; APP 5UTR inh: -1.5; BaF3 tox: 1.4

How did OCCCNC(=S)Nc1ccc2nc(-c3ccccn3)c(-c3ccccn3)nc2c1 do in these assays?
Ba/F3 V617F tox: 84.6*; KLF5 inhibitor: -43.8; IEC-6 cytotox: -1.4; APP 5UTR inh: 0.2; BaF3 tox: 70.6*

Results for Cc1[nH]c(C(=O)N/N=C/c2ccc(C(=O)O)cc2)c(C)c1C(=O)N/N=C/c1ccc(C(=O)O)cc1 ?
Ba/F3 V617F tox: 0.2; KLF5 inhibitor: -33.6; IEC-6 cytotox: 7.7; APP 5UTR inh: -16.7; BaF3 tox: -1.0

Results for Cc1ccc(N/C(N)=N/c2nc(CSc3nnc(C)s3)cc(=O)[nH]2)c(C)c1 ?
Ba/F3 V617F tox: -0.7; KLF5 inhibitor: -29.0; IEC-6 cytotox: 9.4; APP 5UTR inh: 93.4*; BaF3 tox: 3.6

Results for CCC(=O)N(C1=C(NC(C)C)C(=O)c2ccccc2C1=O)C(C)C ?
Ba/F3 V617F tox: 2.6; KLF5 inhibitor: -19.6; IEC-6 cytotox: -2.3; APP 5UTR inh: -7.2; BaF3 tox: 3.8

Results for Cc1ccc(NC(=O)c2ccc([N+](=O)[O-])o2)cc1S(=O)(=O)N1CCOCC1 ?
Ba/F3 V617F tox: -0.8; KLF5 inhibitor: -31.6; IEC-6 cytotox: 14.4; APP 5UTR inh: 57.8*; BaF3 tox: -7.9

What do the screens show for `Cc1ccc2nc(NNC(=O)c3ccc(S(=O)(=O)N4CCc5ccccc5C4)cc3)sc2c1`?
Ba/F3 V617F tox: 0.0; KLF5 inhibitor: 42.3; IEC-6 cytotox: -5.9; APP 5UTR inh: 57.8*; BaF3 tox: 7.2

What do the screens show for `N#Cc1ccccc1COc1ccc(/C=C/C(=O)O)cc1`?
Ba/F3 V617F tox: 7.5; KLF5 inhibitor: -1.8; IEC-6 cytotox: -0.3; APP 5UTR inh: 59.5*; BaF3 tox: 5.3

What do the screens show for `O=C(/C=C/c1cccc([N+](=O)[O-])c1)n1cnc2ccccc21`?
Ba/F3 V617F tox: -0.6; KLF5 inhibitor: -15.4; IEC-6 cytotox: 2.3; APP 5UTR inh: 50.6*; BaF3 tox: 1.2

Results for COc1ccc(NC(=O)CN2C(=O)CSC(C)C2=O)c(OC)c1 (centres undefined) ?
Ba/F3 V617F tox: -1.7; KLF5 inhibitor: -5.2; IEC-6 cytotox: -12.5; APP 5UTR inh: -6.3; BaF3 tox: 29.8*

Results for CC(=O)N1CC=C2C(C#N)=C(N)C(C#N)(C#N)C(C)C2C1 (centres undefined) ?
Ba/F3 V617F tox: -3.0; KLF5 inhibitor: -12.6; IEC-6 cytotox: -2.6; APP 5UTR inh: -0.1; BaF3 tox: 4.1

How did Cc1ccc(-n2c(C)cc(/C=N/NC(=O)CN(c3ccc(C)cc3C)S(C)(=O)=O)c2C)cc1 do in these assays?
Ba/F3 V617F tox: 1.0; KLF5 inhibitor: -14.3; IEC-6 cytotox: -4.7; APP 5UTR inh: -1.9; BaF3 tox: 2.4

Results for CC(C)CN(C(=O)CN1CCN(c2cccc(Cl)c2)CC1)c1c(N)n(CC(C)C)c(=O)[nH]c1=O ?
Ba/F3 V617F tox: -2.9; KLF5 inhibitor: -12.1; IEC-6 cytotox: 6.1; APP 5UTR inh: 3.7; BaF3 tox: 2.9

Results for CNC(=S)N/N=C(\C)c1ccc(N2CCOCC2)cc1 ?
Ba/F3 V617F tox: 96.0*; KLF5 inhibitor: 21.6; IEC-6 cytotox: 4.3; APP 5UTR inh: -31.2; BaF3 tox: 41.1*

What do the screens show for `O=C(Nc1ccc(S(=O)(=O)N2CCOCC2)cc1)c1ccc(CN2CCc3ccccc3C2)cc1`?
Ba/F3 V617F tox: 63.4*; KLF5 inhibitor: 4.6; IEC-6 cytotox: 16.1; APP 5UTR inh: 0.0; BaF3 tox: 50.5*

How did Cc1c(O)ccc(C(=O)CN2CCN(c3ccccc3F)CC2)c1O do in these assays?
KLF5 inhibitor: -35.6; IEC-6 cytotox: -8.3

How did CCCc1c(C)nn(C(=O)/C(C#N)=N/Nc2ccccc2[N+](=O)[O-])c1C do in these assays?
Ba/F3 V617F tox: -1.7; KLF5 inhibitor: -24.1; IEC-6 cytotox: -1.3; APP 5UTR inh: -64.5; BaF3 tox: 3.9

How did CCCc1n(CC(O)COCC2CC=CCC2)c2ccccc2[n+]1C (centres undefined) do in these assays?
Ba/F3 V617F tox: 33.0*; KLF5 inhibitor: 0.8; IEC-6 cytotox: -1.8; APP 5UTR inh: -6.7; BaF3 tox: 65.9*

What do the screens show for `CC(=O)N(C1=C(N2CCOCC2)C(=O)c2ccccc2C1=O)c1ccc(C(=O)O)cc1`?
Ba/F3 V617F tox: 4.1; KLF5 inhibitor: -9.8; IEC-6 cytotox: -3.6; BaF3 tox: -0.5

What do the screens show for `COCC1CCN(C(=O)C2CCC(=O)N(CCc3ccc(Cl)cc3)C2)CC1` (centres undefined)?
KLF5 inhibitor: -15.5; IEC-6 cytotox: 7.5

How did COc1ccc(C2C3=C(CCCC3=O)Nc3nc(-c4cc(OC)c(OC)c(OC)c4)nn32)cc1OC (centres undefined) do in these assays?
Ba/F3 V617F tox: -0.1; KLF5 inhibitor: -25.1; IEC-6 cytotox: 0.8; APP 5UTR inh: -3.4; BaF3 tox: 93.0*

What do the screens show for `N#CC(C#N)=C1C=CC=CN1/C(=C\c1ccccc1Cl)C(=O)c1ccccc1`?
Ba/F3 V617F tox: 2.5; KLF5 inhibitor: -7.4; IEC-6 cytotox: 5.6; APP 5UTR inh: 92.3*; BaF3 tox: 1.2
